“And” between values parts separate entries of the source, which are not always exact repeats. Equal entries are not always repeated. The whole screen tested about 5,500 compounds, of which about 2,000 (36%) were called active. Roughly 18% stayed inconclusive and do not appear here. Rule as the data show it: active = normalized growth mostly below about 0.91 (no sharp cut-off); inconclusive = no clear call, values can overlap the other calls; inactive = mostly above about 0.92. The list shows a part of the results.
Assay: chemical genetic growth profiling, strain panel (AID 1159580);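 also: tested at 20 µM; growth read once vehicle control cultures reached saturation at 30 °C; 1 = growth at the plate median or of vehicle wells; lower values mean less growth of the strain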
Settings: S. cerevisiae deletion strains, growth OD

Measured: normalized growth

O=C(O)c1cc(O)c(O)c(O)c1
inactive: locus YAL021C, strain ccr4, hits give low values 1.05 | locus YAL026C, strain drs2, hits give low values 1.03 | locus YAL030W, strain snc1, hits give low values 1.02 | locus YBL061C, strain skt5, hits give low values 1.03 | locus YBR009C, strain hhf1, hits give low values 1.02 | locus YBR021W, strain FUR4, hits give low values 1.03 | locus YBR023C, strain chs3, hits give low values 1.04 | locus YBR171W, strain sec66, hits give low values 1.03 | locus YBR229C, strain ROT2, hits give low values 1.03 | locus YBR231C, strain swc5, hits give low values 1.01 | locus YBR279W, strain paf1, hits give low values 1.02 | locus YCL011C, strain gbp2, hits give low values 1.02 | locus YCL016C, strain dcc1, hits give low values 1.04 | locus YCL029C, strain bik1, hits give low values 1.07 | locus YCL069W, strain vba3, hits give low values 1.01 | locus YCR088W, strain abp1, hits give low values 1.02 | locus YDL005C, strain med2, hits give low values 1.02 | locus YDL035C, strain GPR1, hits give low values 1.07 | locus YDL040C, strain nat1, hits give low values 1.02 | locus YDL074C, strain BRE1, hits give low values 1.14 | locus YDL101C, strain DUN1, hits give low values 1.03 | locus YDL185W, strain tfp1, hits give low values 1.03 | locus YDL192W, strain arf1, hits give low values 1.03 | locus YDR001C, strain nth1, hits give low values 1.01 | locus YDR069C, strain doa4, hits give low values 1.01 | locus YDR101C, strain arx1, hits give low values 0.996 | locus YDR137W, strain rgp1, hits give low values 1.13 | locus YDR150W, strain NUM1, hits give low values 1.03 | locus YDR159W, strain sac3, hits give low values 0.987 | locus YDR162C, strain NBP2, hits give low values 1.04 | locus YDR195W, strain ref2 0.996 | locus YDR297W, strain sur2, hits give low values 1.02 | locus YDR318W, strain mcm21, hits give low values 1.04 | locus YDR334W, strain swr1, hits give low values 1.04 | locus YDR335W, strain msn5, hits give low values 1.02 | locus YDR388W, hits give low values 1.02 | locus YDR392W, strain spt3, hits give low values 0.993 | locus YDR502C, strain sam2, hits give low values 1.04 | locus YEL003W, strain gim4, hits give low values 0.996 | locus YEL037C, strain rad23, hits give low values 1.02 | locus YEL061C, strain CIN8 (second series), hits give low values 1.02 | locus YEL061C, strain CIN8, hits give low values 1.03 | locus YER015W, strain faa2, hits give low values 1 | locus YER016W, strain bim1, hits give low values 1.04 | locus YER110C, hits give low values 1.02 | locus YER111C, strain swi4, hits give low values 1.02 | locus YER155C, strain BEM2 (second series), hits give low values 1.08 | locus YER155C, strain BEM2, hits give low values 1.03 | locus YER167W, strain BCK2, hits give low values 1.03 | locus YFR010W, strain ubp6, hits give low values 0.998 | locus YGL078C, strain dbp3, hits give low values 1.03 | locus YGL086W, strain mad1, hits give low values 1.03 | locus YGL167C, strain pmr1, hits give low values 1.02 | locus YGL173C, strain kem1, hits give low values 0.994 | locus YGL227W, strain vid30, hits give low values 1.02 | locus YGL240W, strain doc1, hits give low values 1.01 | locus YGL248W, strain PDE1, hits give low values 1.08 | locus YGL253W, strain hxk2, hits give low values 1.03 | locus YGR078C, strain PAC10, hits give low values 1.04 | locus YGR135W, strain pre9, hits give low values 1.07 | locus YGR252W, strain gcn5, hits give low values 1.07 | locus YHR013C, strain ard1, hits give low values 1.04 | locus YHR027C, strain rpn1, hits give low values 1.01 | locus YHR030C, strain SLT2, hits give low values 0.966 | locus YHR079C, strain IRE1 (second series), hits give low values 1.03 | locus YHR079C, strain IRE1, hits give low values 0.969 | locus YHR094C, strain hxt1, hits give low values 1.02 | locus YHR129C, strain ARP1, hits give low values 1.05 | locus YHR142W, strain chs7, hits give low values 1.03 | locus YHR200W, strain rpn10, hits give low values 1.02 | locus YIL066C, strain RNR3, hits give low values 1.05 | locus YIL073C, strain SPO22, hits give low values 1.23 | locus YIL125W, strain kgd1, hits give low values 1.02 | locus YIR030C, strain dcg1, hits give low values 1.05 | locus YJL092W, strain hpr5, hits give low values 1.03 | locus YJL095W, strain BCK1 (second series), hits give low values 1.03 | locus YJL095W, strain BCK1, hits give low values 1.12 and 0.981 | locus YJL115W, strain asf1, hits give low values 1.02 | locus YJL129C, strain trk1, hits give low values 1.08 | locus YJL134W, strain LCB3, hits give low values 1.03 | locus YJL154C, strain vps35, hits give low values 1.03 | locus YJL164C, strain tpk1, hits give low values 1.01 | locus YJL166W, strain qcr8, hits give low values 1.04 | locus YJL168C, strain set2, hits give low values 1.02 | locus YJL187C, strain SWE1 (second series), hits give low values 1.07
